Experimental data published in PubChem BioAssay (NCI).
About 83,000 compounds went through this panel and 20% of them were active in at least one assay; those are over-represented in the sample as a whole.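 Note: values are percent growth. 100 is the growth of untreated cells, values between 100 and 0 indicate rising inhibition; between -100 and 0 indicates cell death.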 A number with no mark means an inactive call. Active and inactive are the calls of the source. Rule for the calls: active = growth percent below 10; inactive = the rest.

These compounds were tested on MDA-MB-468 breast (assay: NCI-60 one-dose screen, 48 h (100 = growth as untreated, 0 = no growth, -100 = all killed)). Conditions: 10 µM unless noted.

Row | Structure (SMILES) | growth
1 | O=C1c2cccc3c(-c4ccc5c(c4)ncn5C4CCCCC4)ccc(c23)C(=O)N1c1nc2ccccc2s1 | 92%
2 | O=C1CC(=O)N2CSCN(C(c3ccccc3)c3nc4ncncc4[nH]3)C2=N1 (configuration not stated) | 102%
3 | FC(F)(F)c1cn(CC2CNC2)c2ncnc(Cl)c12 | 111%
4 | COC(=O)c1c(C(=O)OC)c2ccc3c4ncccc4ccc3n2c1C(=O)c1ccc(C)cc1 | 79.1%
5 | NNc1cccc(/C=C/c2ccccc2)cc1=O | 38.3%
6 | CC(C)(O)c1cncc(-c2ccc3ncc(C#N)c(N4CCc5cc(F)c(Cl)cc54)c3c2)c1 | 10.2%
7 | O=C(Nc1ncc(Cc2cc(Cl)ccc2Cl)s1)c1cccs1 | 18%
8 | C=C1C(=O)O[C@H]2[C@H]1CC/C(COC(=O)NCCc1ccc(OC)c(OC)c1)=C\CC[C@@]1(C)O[C@@H]21 | 16.9%
9 | COc1cccc(-c2ccc3c(c2)C2CCN(Cc4ccccc4)C3C2)c1 (configuration not stated) | 67.9%
10 | C=C(C)[C@@H]1CC[C@]2(C)[C@H](CC[C@@H]3[C@@H]([C@@](C)(O)CCC=C(C)C)CC[C@]32C)[C@@]1(C)CCC(=O)N1CCN(C)CC1 | -82.2% [100 µM] (active)
11 | Cc1ccc(C2=NN3C(C2)c2cc(Br)ccc2OC32CCN(Cc3ccccc3)CC2)o1 (configuration not stated) | 105%
12 | O[C@H]1CO[C@H]2[C@@H]1OC[C@@H]2Oc1ccc(Nc2ccnc(Nc3ccc(O[C@H]4CO[C@H]5[C@@H]4OC[C@@H]5O)c(Cl)c3)n2)cc1Cl | -7.19% (active)
